From PubChem BioAssay
A number with no mark means an inactive call. For some assays here: Entries with a potency or affinity are not part of this list. Activity calls are given as the source filed them. Unless noted, the rule behind the calls is not given here.

How the values were obtained:
[1] = antimalarial activity against Dd2 strain (AID 2302;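 active = growth inhibition above 50% at the single 2 µM test dose, taken to imply half-maximal potency below 2 µM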;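 note: 0% = DMSO untreated growth and 100% = chloroquine plus artemisinin killed control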); settings: P. falciparum Dd2 in RBCs, LDH growth readout, 72 h; at 2 µM; hits give high values
[2] = human hepatoma cell viability loss – ATP luminescence, cytotoxicity control for P. falciparum antimalarial project, primary screen (AID 2303;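 active = inhibition above 50%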;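 note: 0% = DMSO wells and 100% = digitonin-killed cells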); settings: HepG2 viability, 24-48 h, at 10 µM, hits give high values
[3] = target: L-lactate dehydrogenase (Plasmodium falciparum (isolate CDC / Honduras)) (UniProt Q27743); test: PfLDH activity inhibition – cell lysate, 3D7 strain, counter-screen for P. falciparum growth inhibition project (AID 2304);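 note: 0% = vehicle and 100% = reference inhibitor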; settings: P. falciparum 3D7 crude extract, LDH APAD/NBT absorbance; at 2 µM; hits give high values
[4] = inhibition of 3D7 malaria parasite growth – strain 3D7 (AID 2306);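 note: 0% = DMSO wells and 100% = chloroquine plus artemisinin control wells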; settings: P. falciparum 3D7 erythrocytic growth, LDH absorbance, 72 h; at 2 µM; hits give high values
[5] = target: Calcium-dependent protein kinase 1 (Plasmodium falciparum (isolate 3D7)) (UniProt P62344); test: PfCDPK1 kinase inhibitors, biochemical, TCAMS library (AID 1159585; cut-off not given, nearly all actives have IC50 up to about 0.98 µM;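 note: inhibitors leave more ATP so luminescence rises with inhibition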); settings: recombinant PfCDPK1, Kinase-Glo ATP depletion luminescence
[6] = target: Plasmodium falciparum protein kinase 6 (PK6, PF3D7_1337100) (UniProt Q8IDW1); test: PfPK6 kinase inhibitors, biochemical, TCAMS library (AID 1159586); settings: recombinant PfPK6, Kinase-Glo ATP depletion luminescence
[7] = target: Protein kinase 7 (PK7), Plasmodium falciparum 3D7 (PF3D7_0213400) (UniProt Q7YTF7); test: inhibition of Plasmodium PK7 catalytic activity – biochemical, TCAMS antimalarial set, Kinase-Glo luminescence (AID 1159587); settings: recombinant PfPK7, Kinase-Glo ATP depletion luminescence
[8] = target: Calcium-dependent protein kinase 4 (Plasmodium falciparum (isolate 3D7)) (UniProt Q8IBS5); test: PfCDPK4 kinase inhibitors, biochemical, TCAMS library (AID 1159588; cut-off not given, nearly all actives have IC50 up to about 0.91 µM); settings: recombinant PfCDPK4, Kinase-Glo ATP depletion luminescence
Sequence of Calcium-dependent protein kinase 4 (Plasmodium falciparum (isolate 3D7)) (Q8IBS5 whole entry, looked up): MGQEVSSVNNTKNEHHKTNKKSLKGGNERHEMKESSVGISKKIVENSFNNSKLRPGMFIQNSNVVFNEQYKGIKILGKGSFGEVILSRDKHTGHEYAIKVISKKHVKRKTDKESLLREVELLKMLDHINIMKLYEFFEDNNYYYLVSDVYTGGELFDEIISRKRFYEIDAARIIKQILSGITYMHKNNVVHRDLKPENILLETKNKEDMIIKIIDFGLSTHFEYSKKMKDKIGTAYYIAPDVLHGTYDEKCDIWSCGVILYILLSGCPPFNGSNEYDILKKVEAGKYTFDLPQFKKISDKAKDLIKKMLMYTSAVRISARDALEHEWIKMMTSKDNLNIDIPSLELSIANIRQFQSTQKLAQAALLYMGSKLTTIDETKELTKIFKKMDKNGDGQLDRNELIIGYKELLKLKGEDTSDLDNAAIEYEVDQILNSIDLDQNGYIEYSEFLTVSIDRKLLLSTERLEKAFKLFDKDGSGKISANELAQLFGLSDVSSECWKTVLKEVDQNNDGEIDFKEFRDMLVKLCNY

Sequence of L-lactate dehydrogenase (Plasmodium falciparum (isolate CDC / Honduras)) (Q27743 whole entry, looked up): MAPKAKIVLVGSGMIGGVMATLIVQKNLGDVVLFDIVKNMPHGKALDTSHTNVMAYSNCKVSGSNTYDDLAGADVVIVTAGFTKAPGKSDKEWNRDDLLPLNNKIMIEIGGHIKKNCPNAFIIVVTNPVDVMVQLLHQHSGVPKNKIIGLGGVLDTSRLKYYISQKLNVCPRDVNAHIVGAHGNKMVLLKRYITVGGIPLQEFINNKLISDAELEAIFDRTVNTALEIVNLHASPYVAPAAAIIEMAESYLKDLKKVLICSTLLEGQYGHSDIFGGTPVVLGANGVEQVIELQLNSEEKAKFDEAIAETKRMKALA
Sequence of Protein kinase 7 (PK7), Plasmodium falciparum 3D7 (PF3D7_0213400) (Q7YTF7 1-343): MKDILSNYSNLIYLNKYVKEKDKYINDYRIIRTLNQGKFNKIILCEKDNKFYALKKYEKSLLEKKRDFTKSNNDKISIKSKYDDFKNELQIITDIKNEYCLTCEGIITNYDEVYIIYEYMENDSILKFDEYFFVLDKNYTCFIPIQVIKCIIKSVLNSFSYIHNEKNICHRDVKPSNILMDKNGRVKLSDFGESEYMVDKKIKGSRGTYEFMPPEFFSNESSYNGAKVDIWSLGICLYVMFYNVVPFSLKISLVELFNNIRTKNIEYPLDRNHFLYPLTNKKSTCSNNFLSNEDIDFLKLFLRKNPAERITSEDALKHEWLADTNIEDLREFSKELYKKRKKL
Sequence of Plasmodium falciparum protein kinase 6 (PK6, PF3D7_1337100) (Q8IDW1 1-305): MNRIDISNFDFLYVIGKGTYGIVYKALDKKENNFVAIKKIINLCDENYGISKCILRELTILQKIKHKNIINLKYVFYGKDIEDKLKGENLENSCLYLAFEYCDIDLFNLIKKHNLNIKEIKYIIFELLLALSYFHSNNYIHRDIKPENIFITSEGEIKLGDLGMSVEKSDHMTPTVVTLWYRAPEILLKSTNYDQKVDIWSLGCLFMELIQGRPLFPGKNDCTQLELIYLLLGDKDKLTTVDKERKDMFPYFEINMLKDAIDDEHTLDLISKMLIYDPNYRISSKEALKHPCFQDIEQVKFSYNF
Sequence of Calcium-dependent protein kinase 1 (Plasmodium falciparum (isolate 3D7)) (P62344 whole entry, looked up): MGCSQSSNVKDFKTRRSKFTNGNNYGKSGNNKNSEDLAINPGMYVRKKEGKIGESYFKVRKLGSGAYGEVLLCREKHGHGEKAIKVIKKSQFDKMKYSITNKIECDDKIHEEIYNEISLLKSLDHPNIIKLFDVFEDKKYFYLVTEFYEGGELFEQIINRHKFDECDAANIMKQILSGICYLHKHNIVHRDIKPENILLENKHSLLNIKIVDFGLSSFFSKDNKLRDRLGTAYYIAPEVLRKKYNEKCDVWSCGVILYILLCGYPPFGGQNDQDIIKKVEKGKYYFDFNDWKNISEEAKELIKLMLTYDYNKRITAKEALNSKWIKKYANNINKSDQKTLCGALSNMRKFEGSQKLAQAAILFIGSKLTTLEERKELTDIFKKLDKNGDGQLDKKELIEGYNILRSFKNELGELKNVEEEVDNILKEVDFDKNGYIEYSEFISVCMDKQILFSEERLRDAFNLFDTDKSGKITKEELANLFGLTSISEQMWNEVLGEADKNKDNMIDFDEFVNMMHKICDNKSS

Compound	growth inhibition [1]	inhibition [2]	inhibition [3] [%]	growth inhibition [4]	outcome [5]	outcome [6]	outcome [7]	outcome [8]
CC(C)CC(NC(=O)c1cccc(OCCN2CCOCC2)c1)C(=O)NC(/C=N/NC(=O)c1ccccc1)CCc1ccccc1 (configuration not stated)	88% (active)	-5%	-9	96% (active)	inactive	inactive	inactive	inactive
c1ccc(Oc2ccc(Nc3ccnc(Nc4ccc(CN5CCOCC5)cc4)n3)cc2)cc1	38%	46%	-4	92% (active)	inactive	inactive	inactive	inactive
COc1ccc(CNC(=O)c2cnc3cc(-c4c(C)noc4C)ccc3c2Nc2ccccc2C(C)(C)C)cc1	69% (active)	9%	0	99% (active)	inactive	inactive	inactive	inactive
COc1ccc2nccc([C@@H](O)CN3CCC(NCc4cc5c(Cl)cccc5[nH]4)CC3)c2c1	74% (active)	40%	1	101% (active)	inactive	inactive	inactive	inactive
CC(C)CCN1C(=O)C(NC(=O)Oc2ccccc2)C(=O)N(CC23CC4CC(CC(C4)C2)C3)c2ccccc21 (configuration not stated)	4%	3%	0	95% (active)	inactive	inactive	inactive	inactive
O=C(Nc1cccc(Cl)c1Cl)N[C@H]1CCN(CCCCCNC(=O)[C@@H]2C[C@H]2c2ccc(Cl)c(Cl)c2)C1	-7%	40%	-2	87% (active)	inactive	inactive	inactive	inactive
CC1(C)S(=O)(=O)CC(O)CS1(=O)=O	9%	8%	3	98% (active)	inactive	inactive	inactive	inactive
CCOc1cc(C(=O)N[C@@H](Cc2ccccc2)[C@H](O)CNC(C)(C)c2cccc(OC)c2)cc(N2CCCS2(=O)=O)c1	99% (active)	-5%	-3	99% (active)	inactive	inactive	inactive	inactive
O=[N+]([O-])c1cccc(CNCC2CCN(Cc3ccc(O)cc3)CC2)c1	5%	8%	1	98% (active)	inactive	inactive	inactive	inactive
N#Cc1cccc(C(=O)Nc2ccc(-c3nc4ccccc4[nH]3)cc2)c1	38%	33%	-2	91% (active)	inactive	inactive	inactive	inactive
CCN(CCCN1CCCCC1)c1cc(C)nc(Nc2ccc(C)cc2C)n1	35%	33%	6	91% (active)	inactive	inactive	inactive	inactive
Cc1ccccc1N1CCN(c2ncc(C(=O)NC3CC3)cc2Cl)CC1	96% (active)	23%	-2	91% (active)	inactive	inactive	inactive	inactive
CN(C)CCOc1ccc(NC(=O)Nc2ccnc3c(Br)cccc23)cc1Cl	25%	10%	0	97% (active)	inactive	inactive	inactive	inactive
O=C(CNC1=NCCN1)Nc1ccc(NC(=O)Nc2ccc(NC(=O)CNC3=NCCN3)cc2)cc1	75% (active)	-5%	-2	90% (active)	inactive	inactive	inactive	inactive
FC(F)(F)c1cnc(Sc2nnc(-c3ccncc3)o2)c(Cl)c1	96% (active)	10%	1	96% (active)	inactive	inactive	inactive	inactive
CC(=O)c1ccc(NC(=O)Nc2ccc3nccc(N4CCN(C)CC4)c3c2)cc1	93% (active)	2%	-1	101% (active)	inactive	inactive	inactive	inactive
COc1ccc2ccccc2c1CCCCN1CCN(CC(c2ccc(F)cc2)N2CCC(N3CCCC3)CC2)CC1 (configuration not stated)	73% (active)	74% (active)	7	99% (active)	inactive	inactive	inactive	inactive
O=C(/C=C/c1ccc(Cl)c(Cl)c1)NCCCCCN1CC[C@H](NC(=O)Nc2ccc(Oc3ccccc3)cc2)C1	14%	47%	-9	100% (active)	inactive	inactive	inactive	inactive
C[C@@H](CNc1ccnc(Nc2ccc3[nH]c(=O)[nH]c3c2)n1)c1ccccc1	1%	42%	-3	100% (active)	inactive	inactive	inactive	inactive
